# BLM helicase inh: qHTS Assay for Inhibitors of Bloom's syndrome helicase (BLM). recombinant BLM DNA unwinding, fluorescence dequenching. Potency, µM (titrated, usually from 56.1 µM), for the others: at the highest dose activity change, negative = inhibition, most hits filed as inhibitors. 350,000 compounds, 0.2% hits. RecQ-like DNA helicase BLM (Homo sapiens), P54132;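 note: potency is the fitted concentration of half-maximal effect; plate controls were vehicle for no effect and no enzyme for full effect; nearly all actives have a fitted effect of over 35% in size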
# RECQ1 inh-1: qHTS Assay for Inhibitors of RecQ-Like Dna Helicase 1 (RECQ1). ATP-dependent DNA helicase Q1 (Homo sapiens), P46063. RECQ1 DNA unwinding, red fluorescence kinetic read. Potency, µM (top dose mostly 57.3 µM), inactives show top-dose activity, negative = inhibition, usual class: inhibitors. 240,000 compounds, 0.54% hits. AID 2549, 2010;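 note: potency is the fitted concentration of half-maximal effect; plate controls were vehicle for no effect and no enzyme for full effect; nearly all actives have a fitted effect of over 30% in size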
# Target sequence (P46063 whole entry, looked up): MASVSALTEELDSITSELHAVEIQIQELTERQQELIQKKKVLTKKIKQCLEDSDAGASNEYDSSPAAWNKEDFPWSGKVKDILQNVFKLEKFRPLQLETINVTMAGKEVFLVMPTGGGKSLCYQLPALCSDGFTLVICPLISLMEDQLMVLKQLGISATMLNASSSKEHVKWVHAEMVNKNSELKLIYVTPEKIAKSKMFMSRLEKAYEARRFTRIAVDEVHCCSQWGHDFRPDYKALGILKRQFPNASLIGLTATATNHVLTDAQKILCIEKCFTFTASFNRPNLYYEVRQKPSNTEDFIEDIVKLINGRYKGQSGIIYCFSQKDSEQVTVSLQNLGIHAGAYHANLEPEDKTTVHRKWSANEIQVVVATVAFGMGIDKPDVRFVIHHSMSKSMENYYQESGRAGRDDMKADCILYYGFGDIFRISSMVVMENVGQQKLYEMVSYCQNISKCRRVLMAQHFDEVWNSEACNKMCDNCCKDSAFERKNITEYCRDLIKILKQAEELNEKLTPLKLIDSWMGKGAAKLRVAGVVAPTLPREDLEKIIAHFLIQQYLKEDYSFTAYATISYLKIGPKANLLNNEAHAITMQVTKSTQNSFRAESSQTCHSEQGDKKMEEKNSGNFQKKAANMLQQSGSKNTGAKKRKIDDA
#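 50 nM RECQ1T1 preincubated 15 min with compound in Tris pH 8.0 buffer with MgCl2, DTT, Tween-20 and 2.5 ug/ml poly(dI-dC); started with 200 nM TAMRA/BHQ-2 forked duplex and 2 mM ATP. Unwinding read as fluorescence (525/598 nm), two reads 2 h apart.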
# KAT2A inh: qHTS Assay for Inhibitors of GCN5L2; Potency, µM (doses to about 58.9 µM), inactives show top-dose activity change, negative = inhibition, most hits filed as inhibitors; GCN5L2 HAT assay, ThioGlo1 CoA-SH fluorescence; Histone acetyltransferase KAT2A (Homo sapiens), Q92830; 390,000 compounds, 0.21% hits; note: potency is the fitted concentration of half-maximal effect
#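 Free CoA generated was detected with ThioGlo1 (50uM) fluorescence at Ex340nm/Em540nm, read immediately and after 20 min at room temperature. Enzyme, 20 nM in HEPES pH 7.5 buffer, saw compounds 15 min before adding 75uM H3(1-25) peptide and 70uM acetyl-CoA.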
# APEX1 inh: qHTS Assay for Inhibitors of the Human Apurinic/apyrimidinic Endonuclease 1 (APE1); DNA repair nuclease/redox regulator APEX1 (Homo sapiens), P27695; recombinant APE1, TAMRA/BHQ-2 abasic DNA cleavage fluorescence; Potency, µM (doses to about 65.8 µM), inactives show at the top dose activity change, negative = inhibition, hits mostly inhibitors; 350,000 compounds, 0.35% hits; AID 2517, 2012;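 note: potency is the fitted concentration of half-maximal effect; plate controls were vehicle for no effect and reference inhibitor for full effect; nearly all actives have a fitted effect of over 55% in size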
#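 Activity was derived from the fluorescence gain between first and third kinetic reads (60 s intervals, ex 525/em 598 nm) after 50 nM THF-abasic TAMRA/BHQ-2 duplex was added to 0.75 nM APE1 preincubated 15 min with compound.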
# FEN1 inhibitor: qHTS Assay for the Inhibitors of Human Flap endonuclease 1 (FEN1); P39748; Recombinant FEN1 flap cleavage, fluorescence, 15 min; Potency, µM (top dose mostly 114 µM), for inactives: at the top dose activity change, negative = inhibition, hits mostly inhibitors; 390,000 compounds, 0.35% hits; AID 588795, 2011; note: potency is the fitted concentration of half-maximal effect; nearly all actives have a fitted effect of over 65% in size
#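 In this screen, 50 nM flap DNA substrate was added to 10 nM FEN1 pretreated with compound for 15 min at room temperature; cleavage was followed with reads at 0 and 15 min, and Hill fitting gave concentration–response parameters.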
# PI5P4Ka inh: qHTS for Inhibitors of phosphatidylinositol 5-phosphate 4-kinase (PI5P4K) | PI5P4Kalpha enzyme, ADP-Glo luminescence, 60 min; active compounds read low | AID 652105, 2013 | 330,000 compounds, 1.2% hits | max response, %; active = max response of -50% or lower; inconclusive = between -30% and -50%; inactive = -30% or higher; note: value at the top dose of about 77 µM
#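 ADP-Glo luminescence end-point read after a 60 min room-temperature kinase reaction of PI5P4Kalpha plus substrate, initiated with ATP at 5 microM final. Buffer: 0.038 M HEPES pH 7.4, EGTA, 0.1% CHAPS, 5% DMSO.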
# RECQ1 inh conf: Confirmation qHTS Assay for Inhibitors of RecQ-Like Dna Helicase 1 (RECQ1). shares compounds with RECQ1 inh-1. RECQ1 helicase DNA unwinding, fluorescence. Potency, µM (doses to about 229 µM), for the others: top-dose activity change, negative = inhibition, actives largely listed as inhibitors. 610 compounds, 28% hits. AID 2708, 2010; note: potency is the fitted concentration of half-maximal effect; nearly all actives have a fitted effect of over 45% in size
# ADP FP counter: Counterscreen for RECQ1 Inhibitors: ADP Fluorescence Polarization Displacement Assay. shares compounds with RECQ1 inh-1. ADP fluorescence polarization displacement counterscreen. Potency, µM (top dose mostly 228 µM), without a hit: at the top dose activity change, negative = inhibition, hits mostly inhibitors. 530 compounds, 27% hits; note: potency is the fitted concentration of half-maximal effect; nearly all actives have a fitted effect of over 45% in size
# RECQ1 inh-2: Confirmation qHTS Assay for Inhibitors of RecQ-Like Dna Helicase 1 (RECQ1) - Round 2 Cherry Picks; recombinant RECQ1 DNA unwinding, red fluorescence; 1,100 compounds, 15% hits; shares compounds with RECQ1 inh-1; Potency, µM (highest dose often 119 µM), without a hit: at the top dose activity, negative = inhibition, usual class: inhibitors; note: potency is the fitted concentration of half-maximal effect; nearly all actives have a fitted effect of over 50% in size
# An asterisk follows results filed as active; i = inactive; ? = inconclusive; / = not tested or not shown; ! = not confirmed by another sample; [ ] = remark or other dose. Shown are actives, neighbours in structure and some others; about 1.5% of the full set was active somewhere. Unless noted, calls come from the whole dose curve; as a rule, active = well fitted curve in the direction sought with a large enough effect; inconclusive = small, poorly fitted or top-dose-only effect, or another doubt; inactive = no such curve, though single readings can be large; an effect the other way counts as inactive or inconclusive. Unless noted, % is set by controls: 0 for no effect and ±100 for the full control effect.
SMILES,BLM helicase inh,RECQ1 inh-1,KAT2A inh,APEX1 inh,FEN1 inhibitor,PI5P4Ka inh,RECQ1 inh conf,ADP FP counter,RECQ1 inh-2
O=C1/C(=C/c2ccco2)Oc2c1ccc(O)c2CN1CCCCC1,-4.0%,?,-14.6%,?,-3.3%,-26.5,/,/,-17.4%
Cc1cc(O)cc(O)c1C(=O)OC1(C)C(=O)C=C2C=C(/C=C/C(=O)O)OC=C2C1=O (stereo not drawn),83.9%,28.2µM*,/,14.1µM*,/,/,/,/,?
O=C(N/N=C/c1c[nH]c2ccccc12)c1ccc(Cl)cc1,-10.4%,/,-16.6%,14.1%,-14.4%,-21.4,/,/,/
CC(C)(C)c1ccc(C(=O)C[n+]2ccc(Cl)c3ccc(Cl)cc32)cc1,/,/,/,/,8.7%,/,/,/,/
O=C1ON=C(c2ccccc2)/C1=C/c1ccco1,1.8%,?,-6.3%,?,?,-21.2,/,/,-24.7%
COC(=O)c1cn(C)c2ccc(S(=O)(=O)N3CCCC3)cc2c1=O,-2.0%,?,-16.6%,-3.4%,-7.8%,/,/,/,-31.0%
CN1/C(=C\C(=S)NC(=O)c2ccccc2Cl)C(C)(C)c2ccccc21,-4.3%,25.1µM*,-6.6%,-4.5%,-16.4%,1.7,/,/,?
COC(=O)C1=C[C@@H](C(=O)OC)[C@@H]2C3=C(C(=O)[C@@]2(CC(C)C)NC(=O)c2ccccc2)[C@H](C)n2c(=O)n(-c4ccccc4)c(=O)n2[C@@H]3C1,-4.9%,-3.0%,/,-8.6%,2.2%,/,/,/,/
c1coc(CNc2nc[n+]3c4c2ncn4CC3)c1,/,/,/,/,18.5%,/,/,/,/
O=C(CSC(=S)N1CCCC1)c1cc(Br)cc(Br)c1O,-11.3%,31.6µM*,-12.8%,2.3%,-14.8%,-25.1,/,/,50.1µM*
O=C(O)Cc1cccc(OCCCN(Cc2cccc(C(F)(F)F)c2Cl)CC(c2ccccc2)c2ccccc2)c1,?,?,11.2µM*,-15.7%,/,/,/,/,25.1µM*
Cc1cc2c(s1)c1cnn(CC(=O)N3CCOCC3)c(=O)c1n2C,/,/,/,/,12.0%,/,/,/,/
COC(=O)CN1C(=O)S/C(=C/c2ccc(N3CCCCC3)o2)C1=O,-17.0%,-19.1%,-13.7%,-3.4%,-10.6%,/,/,/,/
COc1ccc(CN2C(=O)c3ccccc3C2C(=O)NC2CCCC(C)C2C)c(OC)c1 (stereo not drawn),-9.3%,3.16µM*,-10.9%,0.8%,3.1%,0.4,-5.9%[114 µM],18.9%[91.9 µM],-10.2%
Cc1cc2c(c(=O)o1)C(c1ccc([N+](=O)[O-])o1)C(C#N)=C(N)O2 (stereo not drawn),-1.1%,22.4µM*,-1.6%,8.91µM*,?,-1.8,/,/,-19.5%
CCCCN(CCCC)CC(O)c1cc(Cl)cc2c1-c1ccc(Cl)cc1C2=Cc1ccc(Cl)cc1 (stereo not drawn),/,/,/,/,-15.3%,/,/,/,/
